Screens from PubChem BioAssay.
Shiga toxin inh: A qHTS for Small Molecule Inhibitors of Shiga Toxin; inhibition, % at 38.7 µM; Vero cells, Shiga toxin protein synthesis inhibition reporter; AID 2315, 2010; 290,000 tested, 9.2% active; in the data active means inhibition mostly above about 28%, no sharp cut-off; inactive means mostly below about 43%; further: 0% is about no effect
Sm TGR block: qHTS Assay for the Inhibitors of Schistosoma Mansoni Peroxiredoxins. purified TGR, DTNB reduction, TNB absorbance 405 nm. 360,000 tested, 3% active. Potency, µM (top dose mostly 114 µM), inactives show top-dose activity change, negative = inhibition, usual class: inhibitors; further: potency means the concentration at half of the fitted maximal effect; on the % scale 0 is the no-effect control and ±100 the full control effect; nearly all actives have a fitted effect of over 60% in size
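Kinetic colorimetric format: TGR-catalysed, NADPH-driven DTNB reduction monitored via TNB absorbance. Enzyme dispensed at 20 nM; compound exposure 15 min at room temperature before reaction start.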
TbPYK inhibitor: qHTS of Trypanosoma Brucei Inhibitors; 410,000 tested, 0.12% active; TbPYK enzyme, Kinase-Glo Plus ATP luminescence, 45 min; Potency, µM (top dose mostly 76.8 µM), for the others: top-dose activity, negative = inhibition, actives largely listed as inhibitors; AID 624173, 2012; further: potency means the concentration at half of the fitted maximal effect; on the % scale 0 is the no-effect control and ±100 the full control effect; nearly all actives have a fitted effect of over 50% in size
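Assay buffer: 50 mM TEA pH 7.2, 100 mM KCl, 10 mM MgCl2, 0.05% BSA, 0.01% Tween-20. Pyruvate kinase from T. brucei plus substrate met compound, then ADP (130 uM final). Luminescence was read post 45 min RT.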
FBPA Giardia inh: qHTS Assay for Inhibitors of Fructose-1,6-bisphosphate Aldolase from Giardia Lamblia; 290,000 tested, 0.71% active; purified Giardia FBPA; Potency, µM (series often up to 59.6 µM), inactives show at the top dose activity, negative = inhibition, hits mostly inhibitors; further: potency means the concentration at half of the fitted maximal effect; on the % scale 0 is the no-effect control and ±100 the full control effect; nearly all actives have a fitted effect of over 55% in size
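Giardia FBPA (40 nM reagent) was preincubated 10 min at RT with compound (up to 57.5 uM final), then substrate plus GAPDH/TPI/NAD/arsenate coupling system with diaphorase/resazurin was added; resorufin fluorescence (525/598 nm) was read after 20 min.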
Cycloheximide cs: Cycloheximide Counterscreen for Small Molecule Inhibitors of Shiga Toxin. cell reporter, cycloheximide protein synthesis inhibition counterscreen. max response, %. 300,000 tested, 12% active; in the data active means max response mostly above about 13%, no sharp cut-off; inactive means mostly below about 14%; further: read at 38.3 µM for the half of the compounds with a filed dose; 0% is about no effect
LmPK inhibitor: qHTS Assay for Inhibitors of Leishmania Mexicana Pyruvate Kinase (LmPK). Q27686. purified LmPK, Kinase-Glo ATP luminescence, 1 h. Potency, µM (top dose mostly 57.5 µM), inactives show at the highest dose activity change, negative = inhibition, usual class: inhibitors. 290,000 tested, 0.37% active; further: potency means the concentration at half of the fitted maximal effect; on the % scale 0 is the no-effect control and ±100 the full control effect
Target sequence (Q27686 whole entry, looked up): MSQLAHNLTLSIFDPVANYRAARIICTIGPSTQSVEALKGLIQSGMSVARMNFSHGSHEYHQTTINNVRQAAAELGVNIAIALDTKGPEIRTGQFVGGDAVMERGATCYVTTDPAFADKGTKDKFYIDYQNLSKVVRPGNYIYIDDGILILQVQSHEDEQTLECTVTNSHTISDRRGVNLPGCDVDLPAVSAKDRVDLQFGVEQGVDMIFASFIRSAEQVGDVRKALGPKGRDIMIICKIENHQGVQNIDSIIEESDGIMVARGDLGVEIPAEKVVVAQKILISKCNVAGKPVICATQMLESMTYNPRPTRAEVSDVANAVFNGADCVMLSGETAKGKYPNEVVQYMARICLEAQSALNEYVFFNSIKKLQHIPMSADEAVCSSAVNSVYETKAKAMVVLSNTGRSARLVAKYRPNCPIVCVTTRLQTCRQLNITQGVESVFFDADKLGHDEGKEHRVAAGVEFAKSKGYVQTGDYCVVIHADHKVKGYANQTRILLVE
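In 50 mM imidazole pH 7.2 with 7 mM MgCl2, LmPK (0.1 nM) turned over PEP (0.5 mM) and ADP (0.1 mM) for 1 h at room temperature. Luciferase read-out of ATP.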
* marks the source's active call; other numbers are inactive results. Many of the other results were omitted from the sample, so hits are more common in it than they were. Unless noted, the call rests on the fitted dose curve; in most records, active means well fitted curve in the direction sought with a large enough effect; inconclusive means small, poorly fitted or top-dose-only effect, or another doubt; inactive means no such curve, though single readings can be large; an effect the other way counts as inactive or inconclusive.

For CCOC(=O)c1ccc(NC(=O)c2cc3c(s2)CCC3)cc1 the results were Shiga toxin inh 54*, Sm TGR block 5%, TbPYK inhibitor -4%, FBPA Giardia inh 2%, Cycloheximide cs 39* and LmPK inhibitor 6%.
O=C(Cc1ccc(Cl)cc1)Nc1nc2ccccc2[nH]1 was read as Shiga toxin inh 7, Sm TGR block -2%, TbPYK inhibitor 1%, FBPA Giardia inh 0%, Cycloheximide cs -1 and LmPK inhibitor 5%.
NC(=O)C1=C[C@H](c2ccccc2)C[C@H](OCc2ccc(CO)cc2)O1 was read as Shiga toxin inh 27*, Sm TGR block inconclusive, TbPYK inhibitor -1%, FBPA Giardia inh inconclusive, Cycloheximide cs 36* and LmPK inhibitor 7%.
Cn1cccc1C(=O)N1CCC2(CCN(Cc3ccccc3)CC2)CC1 was read as TbPYK inhibitor -1% and FBPA Giardia inh 4%.
Screening CCCNc1ncnc2nc[nH]c12 returned Shiga toxin inh -3, Sm TGR block 1%, TbPYK inhibitor -15%, FBPA Giardia inh -11%, Cycloheximide cs -4 and LmPK inhibitor -3%.
`COc1cccc(/C=C/C(=O)OCC(=O)Nc2nnc(-c3ccccc3)o2)c1` gave Sm TGR block 6% and TbPYK inhibitor 4%.
`CCCOc1ccc(N2C(=O)CC(N3CCC(C(=O)OCC)CC3)C2=O)cc1` (stereo not drawn) gave Shiga toxin inh -1, Sm TGR block 0%, TbPYK inhibitor 3%, FBPA Giardia inh 7%, Cycloheximide cs -3 and LmPK inhibitor 7%.
`CC1(C)OC(=O)C(=NNc2ccc(Cl)cc2)C(=O)O1` gave Shiga toxin inh 63*, Sm TGR block 4%, TbPYK inhibitor 3%, FBPA Giardia inh -8%, Cycloheximide cs 60* and LmPK inhibitor -3%.
Screening CCOC(=O)c1sc(NC(=S)NC(=O)C2CCCC2)cc1C returned Shiga toxin inh 10*, Sm TGR block -7%, TbPYK inhibitor -1%, FBPA Giardia inh -15%, Cycloheximide cs 11 and LmPK inhibitor 1%.
COc1ccc(NC(=O)C(C)Sc2ccccc2)cc1 (stereo not drawn) was read as Shiga toxin inh 88*, Sm TGR block 1%, TbPYK inhibitor -3%, FBPA Giardia inh 8%, Cycloheximide cs 55* and LmPK inhibitor -5%.
Screening c1ccc(CSCc2nc3ccccc3[nH]2)cc1 returned Shiga toxin inh 74*, Sm TGR block 2%, TbPYK inhibitor 6%, FBPA Giardia inh -8%, Cycloheximide cs 62* and LmPK inhibitor -7%.
Screening Brc1ccccc1/C=N/Nc1ccccn1 returned Shiga toxin inh 51*, Sm TGR block 50%, TbPYK inhibitor -3%, FBPA Giardia inh 1%, Cycloheximide cs 24* and LmPK inhibitor -25%.
Cc1cc(NC(=O)c2ccc(-c3ccccc3[N+](=O)[O-])o2)no1 was read as TbPYK inhibitor -7%.
For C/C(=N/NC(=O)Cc1cccn1C)c1ccccc1 the results were Shiga toxin inh 13, Sm TGR block 6%, TbPYK inhibitor -3%, Cycloheximide cs 8 and LmPK inhibitor -2%.
For Cc1ccccc1NC(=O)CSc1cn(CC(=O)N2CCCCCC2)c2ccccc12 the results were Sm TGR block 21% and TbPYK inhibitor 3%.
COc1ccc(-c2nc3n(n2)C(=O)CC(c2ccco2)S3)cc1 (stereo not drawn) was read as Shiga toxin inh 15, Sm TGR block 18µM*, TbPYK inhibitor -20%, FBPA Giardia inh -7%, Cycloheximide cs 9 and LmPK inhibitor 4%.
Screening C/C(CCC(=O)OC[C@H]1O[C@H](C#Cc2ccccc2)C=C[C@@H]1Oc1ccc(C)cc1)=N\O[C@@H](C)CN1CCCCc2nc(C)c(C)cc21 returned Shiga toxin inh 50, Sm TGR block 35µM*, FBPA Giardia inh -8%, Cycloheximide cs -1 and LmPK inhibitor 4%.
CC1CN(C(=O)/C=C/c2ccc([N+](=O)[O-])s2)CC(C)O1 (stereo not drawn) was read as Shiga toxin inh -14, Sm TGR block 20µM*, TbPYK inhibitor -2%, FBPA Giardia inh 1%, Cycloheximide cs 15 and LmPK inhibitor 0%.
Screening O=C(NCc1ccc2c(c1)OCO2)C1COc2ccccc2O1 (stereo not drawn) returned Shiga toxin inh 34*, Sm TGR block -5%, TbPYK inhibitor 0%, FBPA Giardia inh 0%, Cycloheximide cs 13 and LmPK inhibitor 4%.
For O=C(Nc1ccccc1)Nc1ccccn1 the results were Shiga toxin inh 60*, Sm TGR block -1%, TbPYK inhibitor -5%, FBPA Giardia inh 2%, Cycloheximide cs 33* and LmPK inhibitor -10%.
CC(C)CNC(=O)COC(=O)c1c2c(nc3ccccc13)/C(=C/c1cccs1)CC2 was read as Shiga toxin inh 56*, Sm TGR block 1%, TbPYK inhibitor -1%, FBPA Giardia inh -1%, Cycloheximide cs 25* and LmPK inhibitor 0%.
For O=S1(=O)c2ccccc2N(Cc2ccccc2)c2ccccc21 the results were Sm TGR block -2% and TbPYK inhibitor 1%.
`N#Cc1c(-c2ccccc2)cc2nc3ccccc3n2c1N` gave Shiga toxin inh 0, Sm TGR block -3%, TbPYK inhibitor -2%, FBPA Giardia inh 4%, Cycloheximide cs 24* and LmPK inhibitor -2%.
CC(C)(C)c1cc(C(=O)Nc2cccnc2)cc(C(=O)Nc2cccnc2)c1 was read as Shiga toxin inh -12, Sm TGR block -9%, TbPYK inhibitor -17%, FBPA Giardia inh -6%, Cycloheximide cs -3 and LmPK inhibitor -6%.
`Cc1ccc(C2=NN(S(=O)(=O)c3ccccc3)C(c3ccco3)C2)cc1` (stereo not drawn) gave Sm TGR block 0% and TbPYK inhibitor -5%.
For COc1cc(/C=N/NC(=O)c2ccccc2O)ccc1OCC(=O)Nc1ccccc1 the results were Shiga toxin inh 19, Sm TGR block -11%, TbPYK inhibitor -4%, FBPA Giardia inh -19%, Cycloheximide cs 15* and LmPK inhibitor 1%.
For CC1Cc2cc(/C(O)=C3/C(=O)C(=O)N(Cc4ccco4)C3c3cccs3)ccc2O1 (stereo not drawn) the results were Shiga toxin inh 87*, Sm TGR block 35µM*, TbPYK inhibitor 5%, FBPA Giardia inh 1%, Cycloheximide cs 46* and LmPK inhibitor 0%.
For O=C(/C=C/c1ccc(F)cc1)N1CCCN(C(=O)/C=C/c2ccc(F)cc2)CC1 the results were Shiga toxin inh 1, Sm TGR block -2%, TbPYK inhibitor 5%, FBPA Giardia inh 2%, Cycloheximide cs 5 and LmPK inhibitor 9%.
